Only a selection was taken, and hits are over-represented in it overall.
RmlC RmlD mix: RmlC/RmlD inhibition, mixture screen. RmlC/RmlD coupled enzyme inhibition, 384-well mixture HTS. inhibition, % at 5.5 µM. actives 0.39% (n = 110,000). AID 1532; in the data active means inhibition above about 30%, passing the limit was not always enough; inconclusive means no clear call, values can overlap the other calls
HIV RNase H inh-1: blocks HIV-1 RNase H cleavage of RNA/DNA duplex; P04585; RT-RNase H RNA/DNA duplex cleavage, fluorescence; inhibition, % at 10 µM; actives 1.9% (n = 65,000); in the data active means inhibition above about 50%
HIV RNase H inh-2: confirmation of HIV-1 reverse transcriptase RNase H inhibitors; actives 39% (n = 1,000); inhibition, % at 10 µM; AID 651; Recombinant RT RNase H, fluorescent RNA/DNA duplex cleavage; shares compounds with HIV RNase H inh-1; in the data active means inhibition above about 48%; inconclusive means no clear call, values can overlap the other calls
The depositor's hits bear a star; u = inconclusive; x = no result shown.

SMILES	RmlC RmlD mix	HIV RNase H inh-1	HIV RNase H inh-2
Nc1nnnn1/N=C/c1ccc(O)cc1	9	x	x
CC(=O)Nc1c(Cl)n(C(C)=O)c2ccccc12	30	-6	x
O=C(NCC1CC1)[C@]1(C(F)(F)F)C[C@H](CCC2CCCCC2)CCCO1	3	x	x
Cc1ccc([N+](=O)[O-])cc1N=Cc1ccc(Br)s1	6	x	x
CCOC(=O)N1CCN(C(=O)CN(c2ccc(OC)c(OC)c2)S(C)(=O)=O)CC1	-32	x	x
COc1ccc(C2C=C(c3ccccc3)Nc3nc(CCCO)nn32)cc1 (configuration not stated)	24	6	x
CC(C)(C)N(Cc1cc2ccccc2[nH]c1=O)C(=O)c1cccnc1	-8	-4	x
COC(=O)c1ccc2c(c1)N(Cc1nc(-c3cccc(C)c3)oc1C)C(=O)C1CCCN21 (configuration not stated)	4	71*	67*
COc1ccc(N2C(=O)CC(Sc3nnc(-c4ccccc4)o3)C2=O)cc1 (configuration not stated)	-2	-1	x
COC(=O)c1[nH]c2ccc(C)cc2c1NS(=O)(=O)c1ccc(F)cc1	-8	-13	x
Cc1ccc(N2CSC3=C(C#N)C(c4cccs4)CC(=O)N3C2)cc1 (configuration not stated)	6	x	x
CC(=O)Nc1nc(=S)ss1	3	64*	39
CCOC(=O)C1CCCN(C(=O)CNS(=O)(=O)c2ccc(Br)s2)C1 (configuration not stated)	-2	-7	x
CCOc1ccc(Cn2nnc(C(=O)NCCc3ccc(Cl)cc3)c2N)cc1	13	x	x
CCOc1ccc(C2C(C#N)=C(N)SC(N)=C2C#N)cc1OC	-2	69*	5
COc1ccc(N2C(=O)C(Cl)=C(N3CCN(Cc4ccccc4)CC3)C2=O)cc1	-11	90*	24
CCCCOc1ccc(C2C3CN(C(=O)OCC)CC=C3C(C#N)=C(N)C2(C#N)C#N)cc1OC (configuration not stated)	16	84*	-1
CCOc1ccccc1C1C(C(=O)Nc2ccccc2OC)=C(C)Nc2nc(CCCO)nn21 (configuration not stated)	0	-3	x
CC(C)c1nc(=S)c2ccccc2[nH]1	4	23	x
COCCCOc1ccnc(CS(=O)c2nc3ccccc3[nH]2)c1C (configuration not stated)	-6	x	x
CCc1ccc(NC(=O)CN(c2ccc3c(c2)OCO3)S(=O)(=O)c2c(C)noc2C)cc1	15	17	x
C=CC[n+]1c(-c2ccc(OCC)cc2)csc1NNC(=O)Nc1ccccc1	4	x	x
Cc1oc(C)c2c(=O)ccc3c(c12)OC(N)=C(C#N)C3c1ccccc1 (configuration not stated)	-9	-5	x
O=C(Nc1ccc(-c2nc3ccccc3o2)cc1)c1ccc2c(c1)OCO2	-73	27	x
COc1ccc(C(=O)Nc2oc(-c3ccccc3)c(-c3ccccc3)c2C#N)cc1OC	3	62*	u
SMILES	RmlC RmlD mix	HIV RNase H inh-1	HIV RNase H inh-2
COc1ccc(C)c2sc(N3CCCC3)nc12	15	-17	x
Cc1ccc(C)c(OCC(O)CN2CCCCC2C)c1 (configuration not stated)	3	-15	x
O=C(Cn1c(=O)oc2ccccc21)Nc1nc(-c2ccccc2)cs1	-15	x	x
COc1ccc(N/N=C(/C#N)S(=O)(=O)c2nsc(C)c2C#N)cc1	4	x	x
CCOC(=O)CCc1c(C)nc(SCC(=O)O)c(C#N)c1C	-16	70*	12
CC(C)C(c1nnnn1C1CCCC1)N1c2ccccc2CC1C (configuration not stated)	2	74*	9
CC1Cc2ccccc2N1Cc1nc2cc(Cl)ccc2c(=O)[nH]1 (configuration not stated)	-15	x	x
Cc1cc(NS(=O)(=O)c2ccccc2)cc(Cl)c1O	-6	78*	9
CCOC(=O)c1c(NC(=O)c2ccoc2C)sc2c1CCC2	-68	11	x
S=C(c1ccc(-c2ccc(Cl)cc2Cl)o1)N1CCCCC1	11	x	x
COC(=O)c1cc(NCc2ccc3c(c2)OCO3)ccc1N1CCOCC1	6	5	x
CCOC(=O)c1c(C)oc2c1c(C(c1ccncc1)N1CCOCC1)c(O)c1ccccc12 (configuration not stated)	9	68*	6
COc1ccc(CN2C(=O)CCC2(C)C(=O)NC2CCCCC2)c(OC)c1 (configuration not stated)	1	-13	x
CC1(C)CC(=O)C2=C(C1)OC(N)=C(C#N)C2C#Cc1ccccc1 (configuration not stated)	18	60*	5
COc1cnn(-c2ccccc2)c(=O)c1SCc1ccc(Cl)cc1Cl	8	x	x
COC(=O)c1sc2nc(-c3ccco3)ccc2c1N	-20	79*	34
COc1cccc(OCC(=O)Nc2c(C(=O)Nc3ccc(OC)cc3OC)oc3ccccc23)c1	x	89*	93*
CCOC(=O)N1CCC2(CC1)C(C#N)=C(N)Oc1n[nH]c(CSc3ccc(C)cc3)c12	-13	-11	x
O=C1CN2C(=Nc3ccc(Br)cc3C2c2ccccc2)CCN1 (configuration not stated)	-8	2	x
COc1ccc(N2CCN(C(c3cc(OC)ccc3OC)c3nnnn3Cc3ccco3)CC2)cc1 (configuration not stated)	-18	12	x
COc1ccc(-c2c3c(nc4sc5c(=O)[nH]c(C)nc5c24)CCC3)cc1	10	x	x
COc1ccc(N2CSC3=C(C#N)C(c4cccc(OC)c4OC)CC(=O)N3C2)cc1 (configuration not stated)	-3	75*	34
O=C1CC(Sc2nnc(-c3ccccc3)o2)C(=O)N1c1ccccc1 (configuration not stated)	12	52*	19
COc1cccc(C2c3c(oc4ccc(Cl)cc4c3=O)C(=O)N2c2cc(C)on2)c1OC (configuration not stated)	6	50*	42
Cc1sc(NC(=O)c2oc3ccccc3c2C)c(C#N)c1C	4	57*	83*
SMILES	RmlC RmlD mix	HIV RNase H inh-1	HIV RNase H inh-2
COc1ccccc1NC(=O)c1sc(NC(=O)c2ccco2)c(C#N)c1C	4	x	x
Fc1ccc(-c2cnc[nH]2)cc1	-57	-1	x
N#CC1=C(N)SC(N)=C(C#N)C1CCc1ccccc1	37	72*	2
Cc1cccc(C)c1NC(=O)C(c1ccccc1)N1CCOCC1 (configuration not stated)	-3	x	x
COC(=O)CN1C(=O)C(O)(CC(=O)c2ccccc2)c2ccccc21 (configuration not stated)	x	19	x
COc1cccc(OC)c1-c1nn2c(-c3cc(-c4ccccc4)n[nH]3)nnc2s1	-5	89*	66*
CCCc1cc(C(N)=O)c(NC(=O)C2CCCO2)s1 (configuration not stated)	9	76*	64*
CC1CC(C)CN(C(=O)c2ccc3c(=O)n(Cc4ccc5c(c4)OCO5)c(=S)[nH]c3c2)C1 (configuration not stated)	-10	x	x
Oc1oc(-c2ccco2)nc1C=Nc1ccccc1	-15	2	x
O=C(CSc1ccc2nnc(-c3ccc(Cl)cc3)n2n1)N1CCN(c2ccccc2)CC1	x	60*	48
Cc1ccccc1NC(=O)CSc1nc2c(c(-c3ccco3)c1C#N)CCCC2	-26	59*	73*
CCn1ncc(C2=NOC(C(=O)NCc3ccc(OC)cc3)C2)c1C (configuration not stated)	10	-11	x
CN(C)S(=O)(=O)c1ccc(S(=O)(=O)N2CCCC2)cc1	7	x	x
Cc1oc(-c2ccc(F)cc2)cc1-c1nn2c(-c3ccco3)nnc2s1	x	32	x
COc1ccc(S(=O)(=O)O/N=C2\CCSc3ccc(C)cc32)cc1	-21	x	x
O=S(=O)(/N=S1/CC=CCN1S(=O)(=O)c1ccccc1)c1ccccc1 (configuration not stated)	-6	79*	60*
CC(C)(C)c1cc(C(c2cccnc2)N2CCN(CCO)CC2)cc(C(C)(C)C)c1O (configuration not stated)	10	83*	-5
COc1cc(OC)c(C2CC(=O)N3CN(c4ccc(C)cc4)CSC3=C2C#N)cc1OC (configuration not stated)	x	30	x
CCN(CC)c1nc(N)c2c(N)nc3c(c2c1C#N)CC(c1ccccc1)O3 (configuration not stated)	-95	-34	x
Cc1nc(C)c(C(=O)Nc2nc3c(C)cccc3s2)o1	-29	86*	68*
COc1ccc(-c2nnc3sc(COc4ccccc4)nn23)cc1	1	-2	x
Cc1cc(C)nc(N2C(=O)CC(C(C)c3ccccc3)C2=O)n1 (configuration not stated)	5	-5	x
Cc1cc(C)n2c(=S)[nH]nc2n1	-16	74*	67*
